Experimental findings from PubChem BioAssay AID1347070 (National Center for Advancing Translational Sciences (NCATS), 2019) are described below.

Screen size: about 94,000 compounds; about 20 (0.02%) were called active. Another 1% or so got no clear call; they are omitted. Only a sample is shown. Unmarked numbers belong to inactive results. Calls follow the shape of the dose curve; as a rule, active = well fitted activation curve with a large enough effect; inconclusive = small, poorly fitted or top-dose-only effect; inactive = flat fitted curve, though single readings scatter.

This test can be described thus: qHTS of alpha-syn Inhibitors: NCGC Sytravon Library Screen. Also: 0% is about no effect. As to conditions: S. cerevisiae alpha-synuclein toxicity rescue, BacTiter-Glo growth, 24 h; series mostly up to 46.1 µM; growth rescue (activation): at the top concentration. From the text:
The goal of this project is to identify new chemical probes capable of reversing the toxicity associated with the Parkinson disease-related protein, alpha-synuclein. Compounds will be selected on their ability to restore growth in yeast cells expressing toxic levels of alpha-synuclein. These compounds will provide a complementary approach to deciphering the tangled mechanisms of toxicity and protection that we have uncovered through genome-wide genetic screens and are beginning to uncover in a large-scale proteomics analysis with mass spectroscopy. To this end, a miniaturized assay was developed to be screened against the Molecular Libraries Small Molecule Repository (MLSMR) to discover alpha-synuclein inhibitors. […] The phenotype of interest will be that of an Activator and this screen is run against the NCGC Sytravon Library collection. NIH Chemical Genomics Center [NCGC] NIH Molecular Libraries Probe Centers Network [MLPCN] MLPCN Grant: NS060957 Assay Submitter (PI): Susan Lindquist, Whitehead Institute/MIT
Dispense 2.5 microL yeast galactose medium per 1536-well plate, pin compound, dispense 2.5 microL alpha-synuclein expressing yeast in galactose medium at OD600=0.02 (pregrown in raffinose medium to mid-log phase) per well, incubate for 24 hr at 30 deg C, and cell growth will be measured using 5 microL of Bactiter/Glo reagent to entire plate and read using Luminescence Protocol in ViewLux.
A general note: In qHTS, concentration-response curves come from the screen itself.
On to `C[C@H]1CN(c2ccc(Br)cc2)C(=O)[C@@H]1CC(=O)Nc1ccc(Br)cc1`, for which the “growth rescue (activation)” value was -0.722%.

With `COC(=O)CNC(=O)c1cc(-c2ccncc2)nc2ccccc12`, the “growth rescue (activation)” value is -6.59%.

On to `O=C(NC1CCCC1)c1cc(-c2ccccc2)on1`, for which the “growth rescue (activation)” value was 12.5%.

As for `CCOc1ccc(C(CC(=O)O)n2cnnn2)cc1OC` (centres undefined), the “growth rescue (activation)” value was -9.12%.

Consider `COCCN(Cc1nc(-c2ccc(C(F)(F)F)cc2)no1)C(C)C`, for which the “growth rescue (activation)” value was 0.309%.

Regarding `CC(Nc1nc(C(F)(F)F)nc2ccccc12)c1cccs1` (centres undefined), the “growth rescue (activation)” value was -25.6%.

As for `CCc1noc(C)c1C(=O)OCC(=O)c1ccc(NC(=O)CC(C)C)cc1`, the “growth rescue (activation)” value was 13.9%.

In the case of `CCc1nc2c(=O)[nH]cnc2o1`, the “growth rescue (activation)” value was 2.78%.

For `CN(Cc1ccc(F)cc1Cl)S(=O)(=O)c1cccs1`, the “growth rescue (activation)” value was 10.8%.

For the compound `O=C(OCC(=O)N1CCCCCC1)c1cccc(Cl)c1Cl`, the “growth rescue (activation)” value is 4.74%.

Take `O=C(CN1CCCCC1)NC(=O)Nc1ccccc1F`: the “growth rescue (activation)” value is -14.9%.

Consider `Cc1ccc(O)c(NC(=O)c2cc(-c3ccco3)on2)c1`, for which the “growth rescue (activation)” value is -16.3%.

For `CCOC(=O)Cc1cc(=O)[nH]c(/N=C(\N)Nc2ccc(OC)cc2)n1`, the “growth rescue (activation)” value was -4.69%.

As to `COc1ccccc1N(C)C(=O)c1cc(S(=O)(=O)N2CCc3ccccc32)cn1C`, the “growth rescue (activation)” value is 6.55%.

As to `COc1ccc(-c2ccc3[nH]c4c(c3c2)CCN2C[C@H]3[C@H](C)ON(C)[C@H]3C[C@@H]42)cc1`, the “growth rescue (activation)” value is -9.12%.

Take `CC(=O)Nc1ccccc1NC(=O)c1cc(C)cc(C)c1`: the “growth rescue (activation)” value was 4.72%.

Regarding `O=C(COC(=O)Cc1ccc(Cl)cc1Cl)NCc1ccco1`, the “growth rescue (activation)” value is 17.9%.

For the compound `Cc1cc(=O)c2ccc(NC(=O)c3ccccc3)cc2[nH]1`, the “growth rescue (activation)” value is 0.927%.

For the compound `Cc1cc2c3ccccc3[nH]c(=O)n2n1`, the “growth rescue (activation)” value is -10.2%.

In the case of `COc1cccc(COC(=O)C2CCN(S(=O)(=O)c3cccs3)CC2)c1OC`, the “growth rescue (activation)” value is 5.75%.

Turning to `CSc1nc(-c2ccco2)nn1C(=O)c1ccccc1Cl`, the “growth rescue (activation)” value is 6.42%.

Take `COc1ccc(C=C2CCC3C(CCCC34OCCO4)C2=O)cc1` (centres undefined): the “growth rescue (activation)” value is -0.491%.

Turning to `Cc1cccc(NC(=O)c2cc([N+](=O)[O-])ccc2N2CCN(C)CC2)c1`, the “growth rescue (activation)” value is -6.98%.

Turning to `CCN(CCNC(=O)C1=C(C)C(=O)OC12CCC(C)CC2)c1ccccc1` (centres undefined), the “growth rescue (activation)” value is 14.2%.

Regarding `CCCCN1C(=O)C(CC(=O)NC(c2ccccc2)c2ccccc2)CC(C(=O)N2CCOCC2)=C1C` (centres undefined), the “growth rescue (activation)” value was 1.76%.

On to `COCCn1c(C)cc(C(=O)COC(=O)/C=C/c2cccc(OC)c2)c1C`, for which the “growth rescue (activation)” value is 4.85%.

As for `C[C@@H]1CN([C@@H](C)CO)C(=O)c2cc(NS(C)(=O)=O)ccc2O[C@@H](C)CCCCO[C@H]1CN(C)C(=O)Nc1ccc2c(c1)OCO2`, the “growth rescue (activation)” value is -4.92%.

In the case of `COc1ccc(C(=O)COC(=O)CNC(=O)c2cccs2)cc1Br`, the “growth rescue (activation)” value was 13.6%.

For the compound `Cc1ccccc1NS(=O)(=O)CCCCC(Cl)(Cl)Cl`, the “growth rescue (activation)” value was 4.69%.

As to `CC1CCN(C(=O)CCNC(=O)c2ccccc2)CC1`, the “growth rescue (activation)” value was 9.67%.

In the case of `CC(C)CN(C(=O)COC(=O)c1ccc2ccccc2c1)c1c(N)n(Cc2ccccc2)c(=O)[nH]c1=O`, the “growth rescue (activation)” value was -8.4%.

Take `COc1ccc(/C=C(\NC(=O)c2ccccc2)C(=O)NCCN2CCOCC2)cc1OC`: the “growth rescue (activation)” value is -13%.

As to `Cc1ccc(SCCC(=O)Nc2cc(C)on2)cc1`, the “growth rescue (activation)” value was -5.87%.

With `Cc1onc(-c2ccccc2Cl)c1C(=O)OCc1nnc(-c2ccccc2)o1`, the “growth rescue (activation)” value is 14.1%.
